# Results reported in PubChem BioAssay AID628 (Vanderbilt High Throughput Screening Facility, 2007).
# Among all 64,000 compounds or so, about 2,200 (3.4%) were called active.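 Rule for the calls: active = calcium fluorescence response, raw or row-and-column corrected B-score, differing from the plate sample mean either way at a set confidence level, mostly lower; inactive = the rest.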 The list comes from a sample in which actives are over-represented; it also holds similar structures and randomly drawn compounds.
# Molecular target: Muscarinic acetylcholine receptor M1 (Rattus norvegicus) (UniProt P08482)
# Sequence (P08482 whole entry, looked up): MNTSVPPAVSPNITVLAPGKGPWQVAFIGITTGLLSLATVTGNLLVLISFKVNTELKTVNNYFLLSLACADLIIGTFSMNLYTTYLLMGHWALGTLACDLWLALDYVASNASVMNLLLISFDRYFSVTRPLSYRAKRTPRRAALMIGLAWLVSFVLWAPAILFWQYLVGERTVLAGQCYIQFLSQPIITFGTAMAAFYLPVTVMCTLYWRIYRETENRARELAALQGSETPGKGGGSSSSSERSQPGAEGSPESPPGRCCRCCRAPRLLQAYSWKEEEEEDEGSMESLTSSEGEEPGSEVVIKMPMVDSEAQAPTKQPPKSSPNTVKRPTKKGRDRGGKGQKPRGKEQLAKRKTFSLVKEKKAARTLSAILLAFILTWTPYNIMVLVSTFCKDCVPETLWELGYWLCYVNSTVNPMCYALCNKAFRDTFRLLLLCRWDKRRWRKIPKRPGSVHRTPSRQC
# Assay: blocks the rat M1 muscarinic receptor response to acetylcholine (AID 628)
# Conditions: CHO-M1 cells, Fluo-4 calcium, ACh EC80 antagonist mode; at 10 µM; active compounds read low
row,SMILES,B-score
1,Cn1c(=O)c(=O)n(C)c2cc(S(=O)(=O)NCCc3ccccc3)ccc21,0.991 (inactive)
2,CC1CN(c2cc(=O)n(Cc3ccc(F)cc3)c(=O)[nH]2)CC(C)O1 (configuration not stated),-0.0281 (inactive)
3,COc1ccc(CCNC(=O)CCCCn2c(=O)[nH]c3ccccc3c2=O)cc1OC,-0.359 (inactive)
4,CN(C)Cc1c(C#N)c2ccccc2n1C,0.566 (inactive)
5,Cc1cccc2cc(CN(Cc3cccs3)C(c3nnnn3C3CCCC3)C(C)C)c(=O)[nH]c12 (configuration not stated),0.279 (inactive)
6,Nc1nnc(SCCN2C(=O)c3ccccc3S2(=O)=O)s1,2.64 (active)
7,O=C(NCCc1ccc2c(c1)OCCO2)c1cc2ccccc2o1,-3.3 (active)
8,OC1CN=C2Sc3ccccc3N2C1 (configuration not stated),-0.000781 (inactive)
9,COC(=O)c1cc(OC)c(OC)cc1NC(=O)C1CCCO1 (configuration not stated),-0.418 (inactive)
10,O=S(=O)(Nc1ccc2nc(-c3ccco3)[nH]c2c1)c1ccccc1,-0.153 (inactive)
11,C=C(Br)Cn1c(CCCC)nc2ccccc21,0.344 (inactive)
12,CC1(C)CC(=O)C=C(NCCCNC2CCCCC2)C1,-0.705 (inactive)
13,Cc1ccc(C(C(=O)NC2CCCC2)N(Cc2ccco2)C(=O)CCC(=O)Nc2ccccn2)cc1 (configuration not stated),-0.0611 (inactive)
14,O=C(Nc1cccnc1)c1ccc2c(c1)OCO2,-0.335 (inactive)
15,CCCCOC(=O)Nc1nccs1,0.0324 (inactive)
16,COc1ccc(-c2noc(CN(C)S(=O)(=O)c3ccc(C)cc3)n2)cc1,-3.11 (active)
17,COc1cccc(NC(=O)Cn2cnc3sc(C)c(S(=O)(=O)N4CCN(C)CC4)c3c2=O)c1,0.144 (inactive)
18,Cc1cc(NC(=O)CSCc2nc(-c3cccc(Cl)c3)oc2C)no1,0.32 (inactive)
19,CN1CCN(c2ccc(NC(=O)COc3ccc(Cl)cc3Cl)cc2)CC1,-3.05 (active)
20,CCOC(=O)N1CC=C2C(C#N)=C(N)C(C#N)(C#N)[C@H](c3cccs3)[C@H]2C1,0.673 (inactive)
21,CSc1nnc2c(n1)OC(c1cn(C)c3ccccc13)N(C(C)=O)c1ccccc1-2 (configuration not stated),-0.0695 (inactive)
22,O=C(C1CC1)N1CCN=C1SCc1ccc(Cl)cc1,0.588 (inactive)
23,C[C@H](NC(=O)OC(C)(C)C)c1nnc(SCC(=O)Nc2ccc(Br)cc2)o1,0.0617 (inactive)
24,COc1cc(Cl)c(C)cc1NC(=O)CSc1nnc(-c2ccco2)n1CC(C)C,-3.28 (active)
25,O=C(CN1CCOCC1)Nc1c2c(nc3c1CCC3)CCC2,-0.251 (inactive)
26,N#CC(C(=O)c1ccc(S(=O)(=O)N2CCCCCC2)cc1)c1nc2ccccc2[nH]1 (configuration not stated),-4.04 (active)

row,SMILES,B-score
1,Cc1ncc(CC(=O)n2cc(C(=O)c3cc(Cl)ccc3O)cn2)s1,-0.173 (inactive)
2,CCn1c(=N)c(C(=O)NCCCOC)cc2c(=O)n3cccc(C)c3nc21,-0.808 (inactive)
3,CC(=O)N1CCN(C(=O)Nc2cccc(C(F)(F)F)c2)CC1,-0.154 (inactive)
4,Cc1nc2ncnn2c(C)c1CCC(=O)N1CCN(C(=O)c2ccco2)CC1,-0.557 (inactive)
5,CCOC(=O)c1cccc(NC(=O)CN(c2ccc(C)cc2)S(=O)(=O)c2c(C)noc2C)c1,-0.345 (inactive)
6,COc1ccc(Br)cc1/C=N/n1c(C)nnc1C,0.304 (inactive)
7,CC(C)(CSc1nncn1/N=C/c1ccco1)NS(=O)(=O)c1ccc(Cl)cc1,-0.0125 (inactive)
8,CCOc1cc(/C=N/n2cnnc2)c(Br)cc1O,0.717 (inactive)
9,CCN1C(=O)/C(=C2\SC(N3CCCCC3)=NC2=O)c2ccccc21,-3.91 (active)
10,COC(=O)C1=CN(C)C=C(C(=O)OC)C1c1ccc(Cl)cc1Cl,1.15 (inactive)
11,COc1ncnc2c1N=C1CC(C)(C)CC(N)=C1S2,-3.02 (active)
12,Cc1nn(CC(=O)Nc2ccc3c(c2)nc(CN2CCCCC2)n3C)c(=O)c2ccccc12,-0.553 (inactive)
13,CCOC(=O)c1c(NC(=O)c2ccc(Br)o2)sc2c1CCCC2,0.689 (inactive)
14,Cc1cc(=O)oc(C)c1C(=O)NCc1ccc(F)cc1,-0.775 (inactive)
15,CSc1nnc2c(n1)OC(c1ccsc1)N(C(C)=O)c1ccccc1-2 (configuration not stated),-8.49 (active)
16,Cc1ccc(Cc2cncc(O)c2)cc1S(=O)(=O)O,-0.895 (inactive)
17,O=C(Nc1cccc(NC(=O)N2CCN(c3ccccc3)CC2)c1)N1CCN(c2ccccc2)CC1,-3 (active)
18,Cc1ccc(C)c(N2CCN(S(=O)(=O)c3ccc4c(c3)oc(=O)n4C)CC2)c1,0.182 (inactive)
19,Cc1ccc(-c2nn(-c3ccccc3)cc2CN(Cc2ccccc2)C(=O)CCC(=O)O)o1,-0.258 (inactive)
20,COc1cc(C2C(C(=O)Nc3ccccc3OC)=C(C)Nc3ncnn32)ccc1O (configuration not stated),-0.653 (inactive)
21,CC(C)Oc1ccc(C(=O)Nc2cc(=O)n(C)c(=O)n2C)cc1,-0.0919 (inactive)
22,CCOC(=O)N1CCC(Nc2c(NCCN3CCN(c4cccc(Cl)c4)CC3)c(=O)c2=O)CC1,0.00829 (inactive)
23,Cn1c(=NC(=O)C2CC2)sc2cc(F)cc(F)c21,-2.24 (inactive)
24,CCOC(=O)N1CCN(C(=O)C2CCCN(c3ncnc4c3sc3cccc(F)c34)C2)CC1 (configuration not stated),-6.95 (active)
25,CCOC(=O)N1CCN(C(=O)C2CC(c3ccc(F)cc3)=NO2)CC1 (configuration not stated),1.56 (inactive)
26,CC(C)N1C(=O)C2C(C(=O)NC3CCCCC3)C3C=CC2(O3)C1C(=O)NC1CCCC1 (configuration not stated),-0.055 (inactive)
